Results taken from PubChem BioAssay (NCATS).
“And” between values parts separate entries of the source, which are not always exact repeats. Equal entries are not always repeated. Inconclusive results are not listed. The source made the active and inactive calls. Unless noted, calls come from the whole dose curve; as a rule, active = well fitted curve in the direction sought with a large enough effect; inconclusive = small, poorly fitted or top-dose-only effect, or another doubt; inactive = no such curve, though single readings can be large; an effect the other way counts as inactive or inconclusive. Peptide text beside a SMILES is read from it.

Key:
[1] = system: Hek293T; assay: Primary qHTS to identify gynecologic anti-cancer compounds using libraries of approved drugs and bioactive compounds (AID 1345084); details: Gynecologic cancer cell panel viability, ATPlite luminescence, 48 h, control line for the selectivity index; series mostly up to 57.5 µM; note: nearly all actives have a fitted effect of over 55% in size; note: potency is the fitted concentration of half-maximal effect
How it was run: (§1)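 Cells, 1,000 per well, plated 16 h, then exposed 48 h at 37 C to compounds. Viability by ATPlite luminescence after 15 min at room temperature.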

[2] = system: JEG-3; assay: as above; details: Gynecologic cancer cell panel viability, ATPlite luminescence, 48 h; series mostly up to 57.5 µM
How it was run: as §1

[3] = system: OV90; assay: as above; details: Gynecologic cancer cell panel viability, ATPlite luminescence, 48 h; series mostly up to 57.5 µM
How it was run: as §1

[4] = system: PA-1; assay: as above; details: Gynecologic cancer cell panel viability, ATPlite luminescence, 48 h; series mostly up to 57.5 µM
How it was run: as §1

[5] = system: SKOV3; assay: as above; details: Gynecologic cancer cell panel viability, ATPlite luminescence, 48 h; series mostly up to 57.5 µM
How it was run: as §1

[6] = system: Tov-21-G; assay: as above; details: Gynecologic cancer cell panel viability, ATPlite luminescence, 48 h; series mostly up to 57.5 µM
How it was run: as §1

[7] = system: Tov112D; assay: as above; details: Gynecologic cancer cell panel viability, ATPlite luminescence, 48 h; series mostly up to 57.5 µM
How it was run: as §1

[8] = Drug repurposing screens with cells derived from glioblastoma tumor samples (AID 1345199); details: GBM patient neurospheres viability, ATP luminescence, 48 h; note: nearly all actives have a fitted effect of over 40% in size; note: potency is the fitted concentration of half-maximal effect; for activity, negative = cell killing: % is set by controls: 0 for no effect and ±100 for the full control effect
How it was run: (§2)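 Four patient lines of CD133+ GBM neurospheres were screened at several concentrations; hits were retested in those lines plus three slower-growing GBM lines, using 48-hour treatment and ATP-based viability.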

[9] = system: astro; assay: as above; details: viability, ATP luminescence, 48 h; series mostly up to 45.9 µM
How it was run: as §2

[10] = target: Nuclear receptor subfamily 1 group I member 2 (Rattus norvegicus) (UniProt Q9R1A7); assay: qHTS assay for small molecule activators of the rat pregnane X receptor (rPXR) signaling pathway (AID 651751; call rule not given here; note: 0% is about no effect); details: rPXR reporter cells, luciferase (One-Glo), 24 h
Chain of Nuclear receptor subfamily 1 group I member 2 (Rattus norvegicus) (Q9R1A7 whole entry, looked up): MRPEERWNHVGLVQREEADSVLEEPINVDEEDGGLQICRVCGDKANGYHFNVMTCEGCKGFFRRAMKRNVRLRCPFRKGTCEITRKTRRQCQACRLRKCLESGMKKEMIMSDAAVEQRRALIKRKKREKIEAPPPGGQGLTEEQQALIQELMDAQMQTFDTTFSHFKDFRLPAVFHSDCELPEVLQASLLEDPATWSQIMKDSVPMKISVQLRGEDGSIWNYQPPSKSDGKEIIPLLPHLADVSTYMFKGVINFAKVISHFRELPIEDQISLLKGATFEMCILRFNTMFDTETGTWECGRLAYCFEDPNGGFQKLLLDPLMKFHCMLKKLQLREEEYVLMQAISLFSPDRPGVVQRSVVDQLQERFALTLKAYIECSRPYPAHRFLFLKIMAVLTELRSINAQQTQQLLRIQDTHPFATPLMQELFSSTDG

[11] = qHTS assay for small molecule activators of the human pregnane X receptor (PXR) signaling pathway (AID 720659; call rule not given here; note: 0% is about no effect)
[12] = qHTS assay to identify inhibitors of the type 1 interferon - major histocompatibility complex class I in skeletal muscle: Counter screen cell viability and HiBit confirmation (AID 1347412); details: iHSKM muscle cells + IFN-b, HiBiT or CellTiter-Glo, 24 h; note: potency is the fitted concentration of half-maximal effect; nearly all actives have a fitted effect of over 60% in size
How it was run: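 Human myoblast knock-in line, 4.0 ng/ml IFN-beta stimulation, 24 h compound treatment. Endpoints: HiBiT lytic luminescence (HLA-B level) and CellTiter Glo (ATP). Dosing 12 concentrations, 3-fold steps, 46 uM highest final.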

[13] = at 20 µM (top of the series), tumour line C
[14] = at 21.2 µM (top of the series), tumour line B
[15] = at 45.9 µM (top of the series), tumour line B
[16] = at 45.9 µM (top of the series), tumour line D
[17] = at 46.1 µM (top of the series), tumour line C

Oc1ccc(OCc2ccccc2)cc1
inactive: Potency [1] | Potency [2] | Potency [3] | Potency [4] | Potency [5] | Potency [6] | Potency [7] | activity, negative = cell killing [8, 13] 4.55% | activity, negative = cell killing [8, 14] -21.3% | Potency [9]

CC1=C(C)C(=O)C(C(CCCCCC(=O)O)c2ccccc2)=C(C)C1=O (stereo unspecified)
inactive: Potency [1] | Potency [2] | Potency [3] | Potency [4] | Potency [5] | Potency [6] | Potency [7] | activity, negative = cell killing [8, 15] -10.7% | activity, negative = cell killing [8, 16] 17% | Potency [9]

CC(C)[C@H](N)C(=O)OCCOCn1cnc2c(=O)[nH]c(N)nc21
inactive: Potency [1] | Potency [2] | Potency [3] | Potency [4] | Potency [5] | Potency [6] | Potency [7] | Potency [9]

COC(=O)[C@H](Cc1ccccc1)NC(=O)[C@@H](N)CC(=O)O (H-Asp-Phe-OMe)
inactive: Potency [1] | Potency [2] | Potency [3] | Potency [4] | Potency [5] | Potency [6] | Potency [7] | Potency [9] | max response [10] -0.463% and 3.11%

NS(=O)(=O)c1cc(C(=O)O)c(NCc2ccco2)cc1Cl
inactive: Potency [1] | Potency [2] | Potency [3] | Potency [4] | Potency [5] | Potency [6] | Potency [7] | activity, negative = cell killing [8, 15] -8.22% | activity, negative = cell killing [8, 16] -18.4% | activity, negative = cell killing [8, 17] 5.25% | Potency [9] | max response [10] 7.06% and 0.0174% | outcome [11]

CCCc1cc(=O)[nH]c(=S)[nH]1
inactive: Potency [1] | Potency [2] | Potency [3] | Potency [4] | Potency [6] | Potency [7] | activity, negative = cell killing [8, 15] -8.42% | activity, negative = cell killing [8, 16] -9.52% | activity, negative = cell killing [8, 17] -10.7% | Potency [9] | max response [10] -3.12% and -0.189% | outcome [11]

Cc1cccc(CN2CCN(C(c3ccccc3)c3ccc(Cl)cc3)CC2)c1 (stereo unspecified)
inactive: Potency [1] | Potency [2] | Potency [4] | Potency [5] | Potency [6] | Potency [7] | activity, negative = cell killing [8, 13] -7.92% | Potency [9]
active: Potency ([8]; tumour line A) 5.62 µM

c1ccc2[nH]c(-c3cscn3)nc2c1
inactive: Potency [2] | Potency [3] | Potency [4] | Potency [5] | Potency [6] | Potency [7]

CN(C)CCCC1(c2ccc(F)cc2)OCc2cc(C#N)ccc21 (stereo unspecified)
inactive: Potency [1] | Potency [2] | Potency [4] | Potency [5] | Potency [6] | Potency [7]

Cc1nc(Nc2ncc(C(=O)Nc3c(C)cccc3Cl)s2)cc(N2CCN(CCO)CC2)n1
inactive: Potency [1] | Potency [2] | Potency [7]
active: Potency [4] 0.251 µM | Potency [5] 14.1 µM

CN(C)c1ccc2nc3ccc(=[N+](C)C)cc-3sc2c1
inactive: outcome [11]
active: Potency [1] 14.1 µM | Potency [2] 2 µM | Potency [3] 12.6 µM | Potency [4] 0.891 µM | Potency [6] 10 µM | Potency [7] 6.31 µM | Potency [9] 5.01 µM | Potency ([12]; Viability) 15.7 µM

CCCS(=O)c1ccc2nc(NC(=O)OC)[nH]c2c1 (stereo unspecified)
active: Potency [4] 14.1 µM | Potency [7] 8.91 µM
inactive: Potency [2] | Potency [3]

Cc1cc(=O)oc2cc(O)ccc12
inactive: Potency [1] | Potency [2] | Potency [3] | Potency [4] | Potency [6] | Potency [7] | activity, negative = cell killing [8, 13] -8.91% | activity, negative = cell killing [8, 14] -9.65% | activity, negative = cell killing ([8]; at 21.2 µM (top of the series), tumour line D) -8.02% | Potency [9]

Cc1c(C(=O)NN2CCCCC2)nn(-c2ccc(Cl)cc2Cl)c1-c1ccc(Cl)cc1
inactive: Potency [2] | Potency [3] | Potency [4] | Potency [5] | Potency [6] | Potency [7] | activity, negative = cell killing [8, 17] -11.3%
active: Potency ([8]; tumour line A) 5.01 µM | Potency [9] 35.5 µM

CC(C)C[C@H](NC(=O)[C@H](Cc1ccccc1)NC(=O)c1cnccn1)B(O)O
active: Potency [3] 0.0447 µM | Potency [5] 0.501 µM | Potency [7] 2 µM and 2.24 µM | Potency [9] 501 nM and 316 nM | Potency ([12]; HiBiT) 0.0313 µM
inactive: Potency [2]

Cc1ncc([N+](=O)[O-])n1CC(C)O (stereo unspecified)
inactive: Potency [1] | Potency [3] | Potency [4] | Potency [5] | Potency [6] | Potency [7] | activity, negative = cell killing [8, 15] -7.1% | activity, negative = cell killing [8, 16] 3.12% | activity, negative = cell killing ([8]; at 46 µM (top of the series), tumour line A) -20.2% | activity, negative = cell killing [8, 17] -8.86% | Potency [9]

CCN(CC)CCOc1ccc(Cc2ccccc2)cc1
inactive: Potency [1] | Potency [2] | Potency [6] | Potency [7]
active: Potency [9] 22.4 µM

CN(C)C(=O)[C@H](O)[C@H](Cc1ccccc1)NC(=O)c1cc2cc(Cl)ccc2[nH]1
inactive: Potency [2] | Potency [3] | Potency [4] | Potency [5] | Potency [6] | Potency [7]

Cc1cc(=O)c2c(O)c3c(O)cc(=O)c4c3c3c(cc(O)c1c23)C(C)(C)C=4O
active: Potency [1] 2 µM | Potency [4] 2.82 µM | Potency [5] 3.55 µM | Potency [6] 3.16 µM | Potency [7] 2.24 µM | Potency [9] 2.51 µM

O=C1CCc2ccc(OCCCCN3CCN(c4cccc(Cl)c4Cl)CC3)cc2N1
inactive: Potency [2] | Potency [3] | Potency [5] | Potency [6] | Potency [7] | activity, negative = cell killing [8, 17] -16.8%
active: Potency ([8]; tumour line A) 3.98 µM | Potency ([8]; tumour line B) 22.4 µM | Potency [9] 31.6 µM

CN1CCC(=C2c3ccccc3CCc3sccc32)CC1
active: Potency ([8]; tumour line A) 3.98 µM | Potency ([8]; tumour line D) 12.6 µM
inactive: Potency [1] | Potency [2] | Potency [4] | Potency [6] | Potency [7] | activity, negative = cell killing [8, 17] 4.48%
